Reference: PubChem BioAssay AID1159580 (chemical genetic matrix, 2015)
In all, about 5,500 compounds went through this assay and about 2,000 (36%) were called active. About 18% were inconclusive and are not listed. Cut-off read from the data, not from the text of the source: active = normalized growth mostly below about 0.91 (no sharp cut-off); inconclusive = no clear call, values can overlap the other calls; inactive = mostly above about 0.92. The list shows a part of the results.

Assay: chemical genetic growth profiling, strain panel (AID 1159580);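 note: tested at 20 µM; growth read once vehicle control cultures reached saturation at 30 °C; 1 = growth at the plate median or of vehicle wells; lower values mean less growth of the strain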
Settings: growth OD
[1] = S. cerevisiae deletion strains, locus YPL055C, strain LGE1, active compounds read low
[2] = S. cerevisiae deletion strains, locus YBR229C, strain ROT2, active compounds read low
[3] = S. cerevisiae deletion strains, locus YDL101C, strain DUN1, active compounds read low
[4] = S. cerevisiae deletion strains, locus YDL134C, strain PPH21, active compounds read low
[5] = S. cerevisiae deletion strains, locus YDR150W, strain NUM1, active compounds read low
[6] = S. cerevisiae deletion strains, locus YEL061C, strain CIN8, active compounds read low
[7] = S. cerevisiae deletion strains, locus YGR078C, strain PAC10, active compounds read low
[8] = S. cerevisiae deletion strains, locus YHR030C, strain SLT2, active compounds read low
[9] = S. cerevisiae deletion strains, locus YHR087W, strain rtc3, active compounds read low
[10] = S. cerevisiae deletion strains, locus YJR043C, strain POL32, active compounds read low
[11] = S. cerevisiae deletion strains, locus YJR075W, strain HOC1, active compounds read low
[12] = S. cerevisiae deletion strains, locus YKL190W, strain CNB1, active compounds read low
[13] = S. cerevisiae deletion strains, locus YLR039C, strain RIC1, active compounds read low
[14] = S. cerevisiae deletion strains, locus YLR058C, strain SHM2 (second series), active compounds read low
[15] = S. cerevisiae deletion strains, locus YLR085C, strain ARP6, active compounds read low
[16] = S. cerevisiae deletion strains, locus YLR262C, strain YPT6, active compounds read low
[17] = S. cerevisiae deletion strains, locus YML094W, strain GIM5, active compounds read low
[18] = S. cerevisiae deletion strains, locus YMR219W, strain ESC1, active compounds read low
[19] = S. cerevisiae deletion strains, locus YMR263W, strain SAP30, active compounds read low
[20] = S. cerevisiae deletion strains, locus YNL153C, strain GIM3, active compounds read low
[21] = S. cerevisiae deletion strains, locus YNL298W, strain CLA4 (second series), active compounds read low
[22] = S. cerevisiae deletion strains, locus YNL322C, strain KRE1, active compounds read low
[23] = S. cerevisiae deletion strains, locus YNR030W, strain Alg12, active compounds read low
[24] = S. cerevisiae deletion strains, locus YOL006C, strain TOP1, active compounds read low
[25] = S. cerevisiae deletion strains, locus YPL241C, strain CIN2, active compounds read low
[26] = S. cerevisiae deletion strains, locus YPR135W, strain CTF4, active compounds read low
[27] = S. cerevisiae deletion strains, locus YAL013W, strain DEP1, active compounds read low
[28] = S. cerevisiae deletion strains, locus YMR307W, strain GAS1, active compounds read low

Measured: normalized growth

C=CC[C@H](N)C(=O)O
inactive: S. cerevisiae deletion strains, locus YAL040C, strain CLN3, active compounds read low 0.997 | S. cerevisiae deletion strains, locus YCL061C, strain MRC1 (second series), active compounds read low 1.01 | S. cerevisiae deletion strains, locus YDR363W, strain ESC2, active compounds read low 0.962 | S. cerevisiae deletion strains, locus YER002W, strain NOP16, active compounds read low 1.01 | S. cerevisiae deletion strains, locus YNL175C, strain NOP13, active compounds read low 1.01 | S. cerevisiae deletion strains, locus YNL197C, strain WHI3, active compounds read low 0.976 | S. cerevisiae deletion strains, locus YNL224C, strain SQS1, active compounds read low 0.972 | S. cerevisiae deletion strains, locus YOR083W, strain WHI5 (second series), active compounds read low 0.974 | [1] 0.99

COc1cccc(C2SCc3cc(C)c(C)cc3CS2)c1O
inactive: [2] 0.994 | S. cerevisiae deletion strains, locus YCL061C, strain MRC1, active compounds read low 0.998 | [3] 0.992 | [4] 1.02 | [5] 0.932 | [6] 1.03 | [7] 1.01 | [8] 1.01 | [9] 1.01 | [10] 0.972 | [11] 0.985 | [12] 1.02 | [13] 1.07 | [14] 1.03 | [15] 1.04 | [16] 1.05 | [17] 0.999 | [18] 1 | [19] 0.902 | [20] 0.988 | [21] 0.986 | [22] 1.01 | [23] 0.982 | [24] 1.12 | [1] 0.904 | [25] 0.957 | [26] 1.01 | S. cerevisiae strains, strain wild type, active compounds read low 1.01

CCOC(=O)CCC(C#N)(c1ccc(Cl)cc1)N1CCOCC1 (stereo not given)
inactive: [27] 0.99 | [2] 0.997 | [3] 1.04 | [5] 1.05 | [6] 1 | [7] 1.01 | [8] 0.979 | [9] 0.978 | [10] 1.02 | [11] 1.01 | [13] 1.11 | [14] 0.982 | [15] 0.962 | [16] 1.01 | [17] 0.99 | [18] 0.983 | [19] 1.02 | [20] 0.993 | [21] 0.996 | [22] 0.988 | [23] 0.985 | [24] 0.904 | [1] 0.943 | [25] 0.992 | [26] 1.01

Cc1cc(N=C(N)N=C(N)N)no1
inactive: [27] 1.01 | [2] 1.01 | [3] 1.02 | [5] 0.902 | [6] 1 | [7] 1.01 | S. cerevisiae deletion strains, locus YGR229C, strain SMI1, active compounds read low 0.993 | [8] 1 | [9] 1.02 | S. cerevisiae deletion strains, locus YJL187C, strain SWE1, active compounds read low 1 | [10] 0.998 | [11] 1 | [12] 1 | [13] 1.01 | [14] 1.01 | [15] 0.988 | [16] 1.01 | [17] 1.03 | [18] 1 | [19] 1 | [28] 0.969 | S. cerevisiae deletion strains, locus YNL128W, strain TEP1, active compounds read low 1.02 | [20] 1 | [21] 1.02 | [22] 1 | [23] 1.01 | [24] 1.02 | [1] 0.964 | [25] 1.01 | [26] 1.07

CCOC(=O)c1ccc(N2CCOCC2)c(N=Cc2cc(Cl)ccc2O)c1
inactive: [27] 0.94 | [3] 0.928 | [5] 0.91 | [9] 0.915 | [10] 0.946 | [14] 0.96 | [18] 0.947 | [19] 0.917 | [20] 0.951 | [22] 0.99 | [1] 0.884 | [25] 0.908
active: [2] 0.901 | [4] 0.781 | [6] 0.757 | [7] 0.892 | [8] 0.266 | [11] 0.855 | [12] 0.678 | [13] 0.434 | [15] 0.508 | [16] 0.38 | [17] 0.822 | [28] 0.41 | [21] 0.754 | [23] 0.885 | [24] 0.323 | [26] 0.516
